Bioassay records as filed in PubChem.
ERK AVP inh = qHTS Assay for Inhibitors of the ERK Signaling Pathway using a Homogeneous Screening Assay; HEK293-V1b, vasopressin-stimulated pERK AlphaScreen; Potency, µM (series often up to 57.5 µM), usual class: inhibitors; hit rate 0.99% among 72,000; further: nearly all actives have a fitted effect of over 55% in size
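qHTS, compounds titrated on V1b-expressing HEK293 cells. Preincubation 30 min at 37C, vasopressin 25 nM for 5 min, lysis 10 min, bead incubation 5 hr at room temperature.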
Bst PK mod = Pyruvate Kinase. purified pyruvate kinase, luminescence ATP production; ribose 5-phosphate activator present at AC10. Potency, µM. hit rate 1.2% among 51,000; in the data active means potency below about 11 µM; inconclusive means mostly about 12 µM to 25 µM;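 the screen sought inhibitors and activators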
Hsp90 Hop PPI = qHTS Assay for Disrupters of an Hsp90 Co-Chaperone Interaction; Hsp90 C-terminal peptide / TPR2A (Hop) interaction, human; AlphaScreen TPR2A-His6 binding biotin-Hsp90 C-terminal peptide; Potency, µM (top dose mostly 57 µM); hit rate 0.44% among 71,000; AID 595, 2007; active means well fitted curve in either direction with a large enough effect; inconclusive means small, poorly fitted or top-dose-only effect, or another doubt
Luciferase inh = qHTS Assay for Inhibitors of Firefly Luciferase. Luciferin 4-monooxygenase (Photinus pyralis), P08659. purified firefly luciferase, luminescence, 8 min. Potency, µM (series often up to 57.1 µM), most hits filed as inhibitors. hit rate 2.2% among 72,000. AID 411, 2009; further: nearly all actives have a fitted effect of over 40% in size
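Firefly luciferase (PKLight detection mix) with 10 uM ATP in pH 7.2 imidazole buffer (KCl, MgCl2, Tween 20, BSA). Compounds tested across a concentration series (qHTS). Luminescence read after 8 min at ambient temperature.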
15-hLO inh = qHTS Assay for Inhibitors of 15-hLO (15-human lipoxygenase) | Polyunsaturated fatty acid lipoxygenase ALOX15 (Homo sapiens), P16050 | purified 15hLO-1, xylenol orange hydroperoxide absorbance | Potency, µM (series often up to 57.1 µM), actives largely listed as inhibitors | hit rate 1.4% among 74,000 | AID 887, 2007; further: nearly all actives have a fitted effect of over 55% in size
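Readout: Fe(III)-xylenol orange absorbance, 573-to-405 nm ratio as reaction progress. Enzyme 40 nM purified human 15hLO-1, substrate 50 uM arachidonic acid, 6 min RT after 15 min compound preincubation; Hepes pH 7.5 buffer with Triton X-100.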
Tau filament bind = qHTS Assay for Tau Filament Binding; recombinant tau filaments, thioflavin S fluorescence, 15 h; filaments grown with octadecylsulfate alongside compound; Potency, µM (top dose mostly 57.1 µM); Microtubule-associated protein tau (Homo sapiens), P10636; hit rate 2% among 71,000; AID 596, 2007;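 further: actives lower thioflavin S fluorescence by blocking filaments or displacing dye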
Target sequence (P10636 whole entry, looked up): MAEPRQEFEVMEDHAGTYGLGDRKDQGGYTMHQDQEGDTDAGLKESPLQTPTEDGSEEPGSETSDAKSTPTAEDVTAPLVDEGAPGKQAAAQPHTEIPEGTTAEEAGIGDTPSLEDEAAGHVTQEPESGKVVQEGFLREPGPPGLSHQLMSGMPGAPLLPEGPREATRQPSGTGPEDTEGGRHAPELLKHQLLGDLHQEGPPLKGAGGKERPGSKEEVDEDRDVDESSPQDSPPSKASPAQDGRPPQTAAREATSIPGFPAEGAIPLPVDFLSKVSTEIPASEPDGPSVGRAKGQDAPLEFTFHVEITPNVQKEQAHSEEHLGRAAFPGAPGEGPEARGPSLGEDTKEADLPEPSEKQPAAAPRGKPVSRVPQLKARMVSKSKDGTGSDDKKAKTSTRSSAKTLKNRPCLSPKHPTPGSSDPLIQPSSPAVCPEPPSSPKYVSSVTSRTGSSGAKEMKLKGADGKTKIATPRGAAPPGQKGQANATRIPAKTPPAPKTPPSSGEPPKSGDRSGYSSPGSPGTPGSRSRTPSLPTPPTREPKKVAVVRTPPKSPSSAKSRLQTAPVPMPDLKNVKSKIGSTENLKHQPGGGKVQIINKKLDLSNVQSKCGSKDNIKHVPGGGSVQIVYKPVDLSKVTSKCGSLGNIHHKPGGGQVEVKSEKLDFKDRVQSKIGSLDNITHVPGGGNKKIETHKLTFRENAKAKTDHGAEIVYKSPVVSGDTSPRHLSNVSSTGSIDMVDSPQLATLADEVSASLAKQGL
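Assay mix: 1 uM His-tagged tau, 30 uM sodium octadecylsulfate, thioflavine S dye in HEPES/NaCl/DTT buffer. Compound is added prior to the inducer. Fluorescence after 15 h at 37 C.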
Numbers stand for hits; - = inactive; ? = inconclusive; . = no result shown; [ ] = another dose, or the depositor's remark. This is a sample that favours compounds with a hit; in the whole collection about 6.1% have one here. Unless noted, the call rests on the fitted dose curve; in most records, active means well fitted curve in the direction sought with a large enough effect; inconclusive means small, poorly fitted or top-dose-only effect, or another doubt; inactive means no such curve, though single readings can be large; an effect the other way counts as inactive or inconclusive.

SMILES	ERK AVP inh	Bst PK mod	Hsp90 Hop PPI	Luciferase inh	15-hLO inh	Tau filament bind
Cc1cccc(NC(=O)Cn2nnc(-c3cccs3)n2)c1C	-	-	?	-	-	12.6µM
CCCC1CC(C(=O)N[C@H](C(C)O)C2OC(SC)[C@@H](O)C(O)C2O)N(C)C1 (stereo not given in full)	-	.	.	.	-	.
CCOC(=O)c1csc(Nc2nc3ccc(F)cc3s2)n1	-	1.2	-	-	-	-
COc1ccc(NC(=O)Cc2nc3ccccc3[nH]2)cc1	-	.	-	-	-	-
CC1CCC/C(=C\Nc2ccccc2C(=O)O)C1=O (stereo not given)	-	-	-	-	-	-
O=C(c1cc(C(F)(F)F)cc(C(F)(F)F)c1)N1CCC2(CC1)CN(c1ccccn1)C2	?	.	-	-[11.4 µM]	?	-
CCOC(=O)CSc1nc(N)c(C#N)c(-c2ccc(OC)cc2)c1C#N	.	-	.	-	.	.
O=C(O)c1ccc(CNCc2ccccc2)cc1	-[11.5 µM]	.	-[11 µM]	-[11.4 µM]	-[11.4 µM]	-[11.4 µM]
C=C(C)CSc1nc(N)c(C#N)c(-c2ccc(C)cc2)c1C#N	-	-	?	-	32µM	-
COc1nc(Nc2cccc(C)c2)nc(N2CCCCC2)n1	-	-	-	-	4µM	-
CCn1c(N)c(C(=O)NCC2CCCO2)sc1=S (stereo not given)	-	-	-	-	10µM	-
CC(=O)C(C(C)=O)c1c(Cl)c(O)c(O)c2c(C(=O)c3ccccc3)coc12	?	-	-	?	2.51µM	25.1µM
O=C(Nc1ccccc1)N1CC2(CCN(S(=O)(=O)c3ccccc3)CC2)C1	-	.	-	-[11.4 µM]	?	-
COC(=O)[C@@]1(Cc2ccccc2)[C@H]2c3cc(C(=O)N(C)C)n(Cc4cc(F)c(F)c(F)c4)c3C[C@H]2CN1C(=O)c1ccccc1	-	.	-	.	.	-
COC1=Cc2c(ccc3ccc(=O)oc23)OC1(C)C	-	.	-	-	32µM	-
Cc1ccccc1Cn1c(CN2CCN(c3ccc(F)cc3)CC2)nc2c1c(=O)n(C)c(=O)n2C	.	.	-	-	20µM	-
O=C(Nc1ccc2ccccc2c1)c1cnccn1	-	.	-	7.94µM	-	25.1µM
CCOC(=O)CSc1nc2c(c(-c3ccc(C)o3)c1C#N)CCCC2	-	.	-	-	?	-
COc1cc(OC)cc(-c2nc(-c3ccc(Br)cc3)no2)c1	-	.	-[11 µM]	-	-[11.4 µM]	-[11.4 µM]
COc1cccc(Cn2c(=O)cnc3cnc(N(C)C)nc32)c1	-	.	-	-[11.4 µM]	-	-
CCOC(=O)C(C)c1nc2ccccc2[nH]c1=O (stereo not given)	.	-	.	-	.	.
CCOC(=O)c1c(N)sc2c1CCCC2	?	-	-	-	?	-
COc1ccc(CCn2c(-c3ccco3)nc3nc4ccccc4nc32)cc1	-	-	-	-	-	12.6µM
Clc1ccc(OCc2nc(-c3ccncc3)no2)c(Cl)c1	?	-	?	16µM	-	-
CCCCC(=O)Nc1ccc(NC(=O)c2ccc3c(c2)OCO3)cc1OC	-	.	-	?	-	-
CCc1nc2scc(-c3ccccc3)c2c(=O)n1N	?	?	-	-	20µM	-
COC(=O)N1CCC2(CC1)CN(C(=O)Nc1cccc(F)c1)C2	-	.	-	-[11.4 µM]	-	-
Oc1cc2c(cc1O)C1c3ccc(O)c(O)c3OCC1(O)C2 (stereo not given)	?	.	.	.	5µM	.
CCOC(=O)c1c(N2C(=O)C3C4C=CC(O4)C3C2=O)sc2c1CCCC2 (stereo not given)	-	.	-	-	7.9µM	-
COC(=O)C1=C(C)NC(C)=C(C(=O)OCCSc2ccccc2)[C@@H]1C	-	.	40µM	-	-	?
